Our source for the outcome values is PubChem BioAssay (EPA / NIEHS).

SMILES strings stand for the structures. Records with an inconclusive call do not appear. Activity calls are given as the source filed them. The calls were made as follows: active = hit-call score of the fitted dose curve at least 0.9, where 1 is the maximum; inconclusive = response in the unintended direction; inactive = score below 0.9.

The target of this assay is Nuclear receptor subfamily 1 group I member 3 (Homo sapiens) (UniProt Q14994). Kind of assay: ATG_CAR_TRANS: Attagene TRANS-FACTORIAL HepG2 Assay for human Constitutive Androstane Receptor (CAR) (AID 2282969).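 Also: activators raise reporter mRNA above DMSO so AC50 marks induction.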 The conditions noted are these: HepG2 Attagene TRANS-FACTORIAL CAR reporter. On the procedure: ATG_TRANS is a cell-based, multiplexed-readout assay that uses HepG2, a human liver cell line, with measurements taken at 24 hours after chemical dosing in a 24-well plate.ATG_CAR_TRANS is one of 30 assay component(s) measured or calculated from the ATG_TRANS assay. It is designed to make measurements of mRNA induction, a form of inducible reporter, as detected with fluorescence intensity signals by Reverse transcription polymerase chain reaction (RT-PCR) and Capillary electrophoresis technology.Data from the assay component ATG_CAR_TRANS was analyzed into 1 assay endpoint. This assay endpoint, ATG_CAR_TRANS, was analyzed in the positive analysis fitting direction relative to DMSO as the negative control and baseline of activity. Using a type of inducible reporter, measures of mRNA for gain-of-signal activity can be used to understand the reporter gene at the transcription factor-level as they relate to the gene NR1I3. Furthermore, this assay endpoint can be referred to as a primary readout, because this assay has produced multiple assay endpoints where this one serves a reporter gene function. To generalize the intended target to other relatable targets, this assay endpoint is annotated to the nuclear receptor intended target family, where the subfamily is non-steroidal.
Nuclear receptor subfamily 1 group I member 3 (Homo sapiens), sequence (Q14994 whole entry, looked up): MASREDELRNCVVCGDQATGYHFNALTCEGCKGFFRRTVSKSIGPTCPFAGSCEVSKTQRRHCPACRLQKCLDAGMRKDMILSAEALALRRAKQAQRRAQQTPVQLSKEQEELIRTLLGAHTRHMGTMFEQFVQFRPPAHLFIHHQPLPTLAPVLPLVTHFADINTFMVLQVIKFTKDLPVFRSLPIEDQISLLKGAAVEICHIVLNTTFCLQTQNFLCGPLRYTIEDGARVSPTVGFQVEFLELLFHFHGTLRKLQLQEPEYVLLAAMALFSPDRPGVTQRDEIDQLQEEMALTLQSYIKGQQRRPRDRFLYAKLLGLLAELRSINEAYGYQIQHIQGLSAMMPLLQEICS
Human liver HepG2 cells are transiently transfected with multiple reporter transcription units (MRTUs) in 6-well plates using FuGene 6 reagent (Roche; 3 ml FuGene/1 mg DNA). The MRTU constructs are regulated by a cis-regulating element (promoter). […] A major difference between the CIS and TRANS system is that in CIS activities of endogenous TFs are measured, whereas the TRANS assay evaluates changes in activities of exogenous, chimeric NR-Gal4 proteins. […] At the end of 24 hour incubation, total RNA was isolated using TriZol reagent (Invitrogen). The isolated RNA is then reverse-transcribed using oligo(dT) primer and Mo-MLV reverse transcriptase (Invitrogen) with DNAse I (Ambion) treatment for 30 min. The one-tenth of the produced cDNA was amplified by PCR using Taq DNA polymerase (Invitrogen) and two reporter sequence-specific primers. The PCR products were fluorescently labeled by primer extension with 6-arboxyfluorescein (6-FAM) 5'-labeled reporter sequence-specific primer (2 min at 95 C, 20 s at 68 C and 10 min at 72 C) and these products were digested with 5U of HpaI (New England Biolabs) for 2h at 37 C. The fragments were purified using Qiaquick PCR columns (Qiagen), analyzed on an ABI 3130xL genetic analyzer (Applied Biosystems) with peak positions identified by using a set of X-rhodamine (ROX)-labeled MapMarker1000 molecular weight standards (BioVentures). The raw capillary electrophoresis data was processed using Attagraph software (Attagene).
Regarding `CNC(=O)Oc1cccc2c1OC(C)(C)C2`, the compound was called inactive. The entry for `C1=Cc2cccc3cccc1c23` is “inactive”.

Take `Cc1cc(N=Nc2ccccc2C)ccc1N`: the result was inactive. As for `CCCCC(CC)COC(=O)c1ccc(C(=O)OCC(CC)CCCC)c(C(=O)OCC(CC)CCCC)c1` (stereo not given), the outcome was inactive. The entry for `CC(C)(C)OOC(C)(C)CCC(C)(C)OOC(C)(C)C` is “inactive”. As for `CC(C)N(Cc1ccccc1)C(=O)C(C)(C)C`, the entry is “inactive”; as for `Nc1ccc([N+](=O)[O-])cc1`, “inactive”. The entry for `O=C1CCCO1` is “inactive”; for `O=[N+]([O-])c1ccc(Oc2ccc(Cl)cc2Cl)cc1` it is “inactive”.

As to `Nc1ccc(Cc2ccc(N)cc2)cc1`, the call was inactive. The entry for `OCCOCCO` is “inactive”; for `Nc1ccc(Cl)cc1N` it is “inactive”; for `Nc1ccc(Oc2ccc(N)cc2)cc1` it is “inactive”. Take `c1ccc2c(c1)oc1ccccc12`: the compound was classed as inactive. The entry for `Clc1ccc(C(c2ccc(Cl)cc2)C(Cl)Cl)cc1` is “inactive”; for `CC(C)(OOC(C)(C)c1ccccc1)c1ccccc1` it is “inactive”; for `CCCCCOC(=O)c1ccccc1C(=O)OCCCCC` it is “inactive”.

With `CCC(C)c1ccc(O)cc1` (stereo not given), the call was inactive. Turning to `CCNS(=O)(=O)C(F)(F)C(F)(F)C(F)(F)C(F)(F)C(F)(F)C(F)(F)C(F)(F)C(F)(F)F`, the outcome was inactive.

With `c1ccc(N=Nc2ccccc2)cc1`, the compound was classed as inactive. As for `c1ccc2c(c1)-c1cccc3cccc-2c13`, the entry is “inactive”; as for `Cc1cccc(N)c1N`, “inactive”. `O=[N+]([O-])C(Br)(CO)CO`: the outcome was inactive. The entry for `OCCCl` is “inactive”. As for `ClC1=C(Cl)[C@]2(Cl)[C@H]3[C@H]([C@@H]4C=C[C@H]3C4)[C@@]1(Cl)C2(Cl)Cl`, the entry is “inactive”. In the case of `CCCCOC(=O)c1ccccc1C(=O)OCc1ccccc1`, the call was inactive.

In the case of `Oc1ccccc1Cl`, the call was inactive. As to `O=P(OCCCl)(OCCCl)OCCCl`, the compound was called inactive.

`Cc1ccc([N+](=O)[O-])cc1`: the compound was called inactive.

For `COC(=O)Nc1nc2ccccc2[nH]1`, the result was inactive.

`N#CC(Br)Br`: the compound was classed as inactive. For `CCCSC(=O)N(CCC)CCC`, the call was inactive. As for `CC(O)CCO` (stereo not given), the compound was classed as inactive. Consider `Cc1ccc(N)cc1`, for which the outcome was inactive. As for `CCOC(=O)[C@]1(c2ccccc2)Oc2ccccc2[C@@H]1N`, the entry is “inactive”.
